Test results taken from PubChem BioAssay.
A number with no mark means an inactive call. Where a call stands in place of a potency, no number is given. For some assays here: Potency and affinity values are given separately. Activity calls are given as the source filed them. Unless noted, the rule behind the calls is not given here.

Key:
[1] = human hepatoma cell viability loss – ATP luminescence, cytotoxicity control for P. falciparum antimalarial project, primary screen (AID 2303;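 active = inhibition above 50%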); settings: HepG2 viability, 24-48 h, at 10 µM, stronger effect = higher value
[2] = target: L-lactate dehydrogenase (Plasmodium falciparum (isolate CDC / Honduras)) (UniProt Q27743); assay: PfLDH activity inhibition – cell lysate, 3D7 strain, counter-screen for P. falciparum growth inhibition project (AID 2304); settings: P. falciparum 3D7 crude extract, LDH APAD/NBT absorbance; at 2 µM; stronger effect = higher value
[3] = inhibition of 3D7 malaria parasite growth – strain 3D7 (AID 2306); settings: P. falciparum 3D7 erythrocytic growth, LDH absorbance, 72 h; at 2 µM; stronger effect = higher value
[4] = target: Calcium-dependent protein kinase 1 (Plasmodium falciparum (isolate 3D7)) (UniProt P62344); assay: PfCDPK1 kinase inhibitors, biochemical, TCAMS library (AID 1159585; cut-off not given, nearly all actives have IC50 up to about 0.98 µM;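 note: inhibitors leave more ATP so luminescence rises with inhibition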); settings: recombinant PfCDPK1, Kinase-Glo ATP depletion luminescence
[5] = target: Plasmodium falciparum protein kinase 6 (PK6, PF3D7_1337100) (UniProt Q8IDW1); assay: PfPK6 kinase inhibitors, biochemical, TCAMS library (AID 1159586); settings: recombinant PfPK6, Kinase-Glo ATP depletion luminescence
[6] = target: Protein kinase 7 (PK7), Plasmodium falciparum 3D7 (PF3D7_0213400) (UniProt Q7YTF7); assay: inhibition of Plasmodium PK7 catalytic activity – biochemical, TCAMS antimalarial set, Kinase-Glo luminescence (AID 1159587); settings: recombinant PfPK7, Kinase-Glo ATP depletion luminescence
[7] = target: Calcium-dependent protein kinase 4 (Plasmodium falciparum (isolate 3D7)) (UniProt Q8IBS5); assay: PfCDPK4 kinase inhibitors, biochemical, TCAMS library (AID 1159588; cut-off not given, nearly all actives have IC50 up to about 0.91 µM); settings: recombinant PfCDPK4, Kinase-Glo ATP depletion luminescence
[8] = antimalarial activity against Dd2 strain (AID 2302;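 active = growth inhibition above 50% at the single 2 µM test dose, taken to imply half-maximal potency below 2 µM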); settings: P. falciparum Dd2 in RBCs, LDH growth readout, 72 h; at 2 µM; stronger effect = higher value

Plasmodium falciparum protein kinase 6 (PK6, PF3D7_1337100), sequence (Q8IDW1 1-305): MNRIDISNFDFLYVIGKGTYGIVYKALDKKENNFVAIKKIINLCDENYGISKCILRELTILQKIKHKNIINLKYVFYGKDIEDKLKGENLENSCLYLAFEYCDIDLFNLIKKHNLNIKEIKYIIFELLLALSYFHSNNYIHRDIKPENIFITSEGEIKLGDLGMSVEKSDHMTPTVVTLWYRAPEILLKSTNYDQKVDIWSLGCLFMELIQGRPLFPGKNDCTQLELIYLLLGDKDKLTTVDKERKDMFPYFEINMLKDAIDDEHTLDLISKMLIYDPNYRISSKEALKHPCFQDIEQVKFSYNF
Protein kinase 7 (PK7), Plasmodium falciparum 3D7 (PF3D7_0213400), sequence (Q7YTF7 1-343): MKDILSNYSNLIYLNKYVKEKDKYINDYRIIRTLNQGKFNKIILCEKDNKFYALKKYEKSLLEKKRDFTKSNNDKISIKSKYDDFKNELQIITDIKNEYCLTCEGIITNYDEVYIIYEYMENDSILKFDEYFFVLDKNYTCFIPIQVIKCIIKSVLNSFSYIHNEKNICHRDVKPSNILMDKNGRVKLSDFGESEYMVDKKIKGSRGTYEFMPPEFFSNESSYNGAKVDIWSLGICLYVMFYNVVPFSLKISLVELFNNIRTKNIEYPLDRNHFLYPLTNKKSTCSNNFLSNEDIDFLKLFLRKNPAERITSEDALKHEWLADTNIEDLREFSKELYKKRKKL
L-lactate dehydrogenase (Plasmodium falciparum (isolate CDC / Honduras)), sequence (Q27743 whole entry, looked up): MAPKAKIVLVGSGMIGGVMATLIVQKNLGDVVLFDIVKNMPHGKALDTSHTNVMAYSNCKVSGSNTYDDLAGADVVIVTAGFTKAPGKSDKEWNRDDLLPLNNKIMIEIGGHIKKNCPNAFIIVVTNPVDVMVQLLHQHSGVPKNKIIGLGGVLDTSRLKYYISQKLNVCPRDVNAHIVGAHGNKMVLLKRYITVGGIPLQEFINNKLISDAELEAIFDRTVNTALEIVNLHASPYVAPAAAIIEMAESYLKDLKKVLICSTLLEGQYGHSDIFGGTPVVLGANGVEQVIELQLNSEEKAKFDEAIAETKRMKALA
Calcium-dependent protein kinase 4 (Plasmodium falciparum (isolate 3D7)), sequence (Q8IBS5 whole entry, looked up): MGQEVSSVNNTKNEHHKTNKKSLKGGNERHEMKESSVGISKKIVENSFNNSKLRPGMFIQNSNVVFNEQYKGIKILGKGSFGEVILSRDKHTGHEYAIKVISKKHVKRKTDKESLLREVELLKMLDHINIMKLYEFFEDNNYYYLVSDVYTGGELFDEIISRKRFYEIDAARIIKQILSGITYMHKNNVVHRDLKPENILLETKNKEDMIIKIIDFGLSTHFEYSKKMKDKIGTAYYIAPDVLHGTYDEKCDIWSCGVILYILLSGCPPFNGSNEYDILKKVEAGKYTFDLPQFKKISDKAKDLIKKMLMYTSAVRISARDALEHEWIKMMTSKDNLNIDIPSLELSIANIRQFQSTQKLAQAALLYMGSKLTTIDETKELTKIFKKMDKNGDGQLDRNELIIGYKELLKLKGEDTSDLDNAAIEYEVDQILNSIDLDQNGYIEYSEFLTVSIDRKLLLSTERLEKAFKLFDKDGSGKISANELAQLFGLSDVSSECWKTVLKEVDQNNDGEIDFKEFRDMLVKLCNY
Calcium-dependent protein kinase 1 (Plasmodium falciparum (isolate 3D7)), sequence (P62344 whole entry, looked up): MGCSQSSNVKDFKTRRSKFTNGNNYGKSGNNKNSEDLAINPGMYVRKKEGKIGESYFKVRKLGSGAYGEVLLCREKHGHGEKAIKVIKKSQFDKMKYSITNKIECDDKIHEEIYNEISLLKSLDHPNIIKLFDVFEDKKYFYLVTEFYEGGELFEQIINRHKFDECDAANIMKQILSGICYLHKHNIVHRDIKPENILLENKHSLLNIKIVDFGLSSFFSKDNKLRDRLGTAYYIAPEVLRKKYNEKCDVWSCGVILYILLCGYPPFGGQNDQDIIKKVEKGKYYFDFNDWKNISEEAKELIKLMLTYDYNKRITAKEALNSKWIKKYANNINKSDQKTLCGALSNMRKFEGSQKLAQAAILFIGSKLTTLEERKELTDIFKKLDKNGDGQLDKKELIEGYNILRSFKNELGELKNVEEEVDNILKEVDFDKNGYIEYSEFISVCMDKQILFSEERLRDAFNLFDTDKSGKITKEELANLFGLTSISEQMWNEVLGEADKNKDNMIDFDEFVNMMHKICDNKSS

SMILES	inhibition [1]	inhibition [2]	growth inhibition [3]	outcome [4]	outcome [5]	outcome [6]	outcome [7]	growth inhibition [8]
COc1c(C2CCN(CCCCNC(=O)C=Cc3ccccc3C(F)(F)F)CC2)ccc2c1CCCC2	98% (active)	-3%	96% (active)	inactive	inactive	inactive	inactive	
Cc1ccc(-n2c(C)cc(C(=O)CN3C(=O)NC(Cc4ccccc4)C3=O)c2C)cc1 (centres undefined)	-11%	3%	82% (active)	inactive	inactive	inactive	inactive	
O=C(Nc1ccc(C(F)(F)F)cc1)c1cc(Cl)cc2[nH]c(C(F)(F)F)nc12	86% (active)	-1%	102% (active)	inactive	inactive	inactive	inactive	
COc1cc(Cc2cnc(N)nc2N)ccc1OCc1csc(-c2ccc(Cl)cc2)n1	39%	2%	93% (active)	inactive	inactive	inactive	inactive	
c1ccc2c(NCCOCCNc3c4ccccc4nc4ccccc34)c3ccccc3nc2c1		5%	94% (active)	inactive	inactive	inactive	inactive	-1%
c1ccc2sc(-c3csc(Nc4ccncc4)n3)nc2c1	-4%	-1%	86% (active)	inactive	inactive	inactive	inactive	
CC(CC1CCCCC1)NCc1ccccc1OCCC(=O)N1CCCC1C(N)=O (centres undefined)	5%	8%	97% (active)	inactive	inactive	inactive	inactive	
Cc1csc2nc(C(C)c3ccc(NC(=O)c4cccs4)cc3)oc(=O)c12 (centres undefined)	-5%	-3%	90% (active)	inactive	inactive	inactive	inactive	
CCN(CC)c1ccc2nc(N)nc(N)c2c1		2%	93% (active)	inactive	inactive	inactive	inactive	-2%
Cc1nc(Nc2ccc(F)cc2)nc(N2CCc3ccccc3[C@@H]2C)c1C	12%	-3%	92% (active)	inactive	inactive	inactive	inactive	
COc1ccc(NS(=O)(=O)c2ccc(Oc3nc(C)nc4sc5c(c34)CCCC5)cc2)cc1	5%	-2%	96% (active)	inactive	inactive	inactive	inactive	
Nc1nc2ccc(CNc3ccc(C(=O)N[C@@H](CCC(=O)O)C(=O)O)cc3)cc2c(=O)[nH]1	2%	3%	96% (active)	inactive	inactive	inactive	inactive	
COc1ccc(OC)c(Cc2c(C)nc3nc(N)nc(N)c3c2C)c1		-2%	90% (active)	inactive	inactive	inactive	inactive	0%
CC(CO)(CO)NCc1cc2ccc3ccsc3c2c2ccccc12		2%	96% (active)	inactive	inactive	inactive	inactive	98% (active)
Nc1nc(N)c2c3c(ccc2n1)CCC3		-3%	92% (active)	inactive	inactive	inactive	inactive	2%
CCC(C)c1cnc2nc(N)nc(N)c2c1C (centres undefined)		-3%	97% (active)	inactive	inactive	inactive	inactive	1%
COc1cc(OC)cc(C(=O)Nc2nc(-c3ccc(NC(=O)c4ccccc4)cc3)cs2)c1	16%	-1%	88% (active)	inactive	inactive	inactive	inactive	
CCNC(=NCc1ccccc1)NCCCCCCNC(=NCc1ccccc1)NCC		-5%	96% (active)	inactive	inactive	inactive	inactive	95% (active)
COc1ccc(Cl)cc1N1CCN(CCCNC(=O)c2ccc(-c3nc4c(C)cccc4[nH]3)s2)CC1	-2%	5%	98% (active)	inactive	inactive	inactive	inactive	
O=C(O)CCc1ccc(-c2c[nH]c3ncc(-c4ccc5ncccc5c4)cc23)cc1	30%	-3%	88% (active)	inactive	inactive	inactive	inactive	
CCCOc1ccc(CNCCCCCCNCc2ccc(OCCC)c3ccccc23)c2ccccc12		-2%	101% (active)	inactive	inactive	inactive	inactive	96% (active)
O=C(Nc1ccc(OC2CCN(CC3CC3)CC2)c(Cl)c1)c1ccc2ncccc2c1	19%	-2%	84% (active)	inactive	inactive	inactive	inactive	
CC(=O)Nc1cccc(Nc2c3ccccc3nc3ccccc23)c1	31%	5%	82% (active)	inactive	inactive	inactive	inactive	
CCN(Cc1cccc2ccccc12)c1ccc2nc(N)nc(N)c2c1		3%	100% (active)	inactive	inactive	inactive	inactive	100% (active)

SMILES	inhibition [1]	inhibition [2]	growth inhibition [3]	outcome [4]	outcome [5]	outcome [6]	outcome [7]	growth inhibition [8]
Cc1nc2nc(N)nc(N)c2c(C)c1Cc1ccc([N+](=O)[O-])cc1		-1%	98% (active)	inactive	inactive	inactive	inactive	11%
CC(=O)Nc1ccc(CN2CCc3ccc(NS(=O)(=O)c4ccc(-c5cccc(C(F)(F)F)c5)cc4)cc3CC2)s1	23%	0%	82% (active)	inactive	inactive	inactive	inactive	
CCCCNC(=O)C1CCCN(C(=O)c2ccc(O)c(-c3ccc(Cl)c(Cl)c3)c2)C1 (centres undefined)	3%	2%	83% (active)	inactive	inactive	inactive	inactive	
Cc1cc(OCCCN2CCCC2)ccc1NC(=O)COc1ccc(Cl)cc1C(=O)c1cc(C#N)cc(C(F)(F)F)c1	18%	2%	85% (active)	inactive	inactive	inactive	inactive	
O=C(NCCCCN1CCC(c2ccc3c(c2OCCCO)CCCC3)CC1)c1ccc(-c2ccc(C(F)(F)F)cc2)c(CO)c1	66% (active)	4%	95% (active)	inactive	inactive	inactive	inactive	
CN(C)Cc1ccc(CNC2CCN(Cc3ccccc3Cl)CC2)cc1	23%	-3%	82% (active)	inactive	inactive	inactive	inactive	
CO/N=C(\C)c1ccc2c(c1)CCN(CCC1CCC(NC(=O)c3cccc(-c4noc(C)n4)c3)CC1)CC2 (centres undefined)	42%	-1%	90% (active)	inactive	inactive	inactive	inactive	
N=C(N)c1nc2ccccc2s1	1%	-1%	87% (active)	inactive	inactive	inactive	inactive	
Cc1cc(OCCCN2CCC(NC(=O)c3ccc(Br)cc3)C2)c2ccccc2n1 (centres undefined)	13%	-3%	85% (active)	inactive	inactive	inactive	inactive	
Cc1ccc(-c2cnc3[nH]cc(-c4ccc(C(=O)O)c(C)c4)c3c2)cc1C	37%	0%	96% (active)	inactive	inactive	inactive	inactive	
O=C(O)CCSc1ncnc2nc[nH]c12	7%	6%	103% (active)	inactive	inactive	inactive	inactive	
CN(C)c1ccc(NC(=O)Nc2ccnc3ccccc23)cc1Br	21%	3%	98% (active)	inactive	inactive	inactive	inactive	
Oc1ccc(CCNCCCCCNCCCc2ccc(Cl)cc2)cc1O	22%	-3%	91% (active)	inactive	inactive	inactive	inactive	
Cc1nn(-c2ccccc2)nc1C(=O)N(Cc1ccc(-c2ccc(CNCCc3ccc(S(C)(=O)=O)cc3)cn2)cc1)C1CC1	9%	-2%	84% (active)	inactive	inactive	inactive	inactive	
O=[N+]([O-])c1ccc(-n2nc(-c3cccnc3)n(Cc3ccco3)c2=S)c(Cl)c1	13%	-1%	95% (active)	inactive	inactive	inactive	inactive	
CC(C)CN1C(=O)C(c2ccc(F)c(F)c2)=C(O)C1c1ccccc1 (centres undefined)	0%	-7%	94% (active)	inactive	inactive	inactive	inactive	
CC(C)CNC(=O)c1ccc(-c2cccc(CN3CCC(N4CCCC4)CC3)c2)nc1	4%	-3%	81% (active)	inactive	inactive	inactive	inactive	
CCS(=O)(=O)c1ccc(/C(=N/OC)c2ccc[nH]2)cc1	-6%	-2%	85% (active)	inactive	inactive	inactive	inactive	
O=C(NNC(=O)c1ccc(CN2CCC(c3nc4ccccc4[nH]3)CC2)cc1)Nc1ccc(Oc2ccccc2)cc1	-2%	0%	86% (active)	inactive	inactive	inactive	inactive	
C[C@H]1CN(Cc2ccc(-c3cccc(CNC(=O)c4cccc(C(=O)c5ccc(Cl)c(Cl)c5)c4)c3)s2)CCN1	3%	3%	99% (active)	inactive	inactive	inactive	inactive	
CN1CCC(N2CCN(C(=O)c3cccc(-c4cccc(-c5nc6ccccc6[nH]5)c4)c3)CC2)CC1	10%	3%	100% (active)	inactive	inactive	inactive	inactive	
Cc1cc2c(cc1C(F)(F)F)N(C(=O)Nc1ccc(C(=O)NCCN3CCCC3)cc1)CC2	10%	3%	100% (active)	inactive	inactive	inactive	inactive	
Nc1[nH]c2ccccc2c(=O)c1-c1nc2ccccc2s1	16%	-6%	97% (active)	inactive	inactive	inactive	inactive	
